Source: PubChem BioAssay AID1159580 (chemical genetic matrix, 2015)
Out of some 5,500 compounds screened, about 2,000 (36%) were called active. Roughly 18% stayed inconclusive and do not appear here. Rule as the data show it: active = normalized growth mostly below about 0.91 (no sharp cut-off); inconclusive = no clear call, values can overlap the other calls; inactive = mostly above about 0.92. This is one part of the list.

Experiment: chemical genetic growth profiling, strain panel (AID 1159580);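 also: tested at 20 µM; growth read once vehicle control cultures reached saturation at 30 °C; 1 = growth at the plate median or of vehicle wells; lower values mean less growth of the strain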
Details: growth OD

Measured: normalized growth

O=C1C[C@@H](c2ccccc2)Oc2cc(O)cc(O)c21
active: S. cerevisiae deletion strains, locus YDL192W, strain arf1, active compounds read low 0.871 | S. cerevisiae deletion strains, locus YDR318W, strain mcm21, active compounds read low 0.875 | S. cerevisiae deletion strains, locus YDR502C, strain sam2, active compounds read low 0.892 | S. cerevisiae deletion strains, locus YGL248W, strain PDE1, active compounds read low 0.884 | S. cerevisiae deletion strains, locus YGR135W, strain pre9, active compounds read low 0.843 | S. cerevisiae deletion strains, locus YGR252W, strain gcn5, active compounds read low 0.595 | S. cerevisiae deletion strains, locus YKL009W, strain mrt4, active compounds read low 0.847 | S. cerevisiae deletion strains, locus YKR001C, strain vps1, active compounds read low 0.878 | S. cerevisiae deletion strains, locus YLR058C, strain SHM2, active compounds read low 0.887 | S. cerevisiae deletion strains, locus YLR342W, strain FKS1 (second series), active compounds read low 0.79 | S. cerevisiae deletion strains, locus YLR418C, strain cdc73, active compounds read low 0.711 | S. cerevisiae deletion strains, locus YML032C, strain rad52, active compounds read low 0.864 | S. cerevisiae deletion strains, locus YMR223W, strain ubp8, active compounds read low 0.862 | S. cerevisiae deletion strains, locus YNL298W, strain CLA4, active compounds read low 0.877 | S. cerevisiae deletion strains, locus YNL307C, strain MCK1, active compounds read low 0.901 | S. cerevisiae deletion strains, locus YOR184W, strain ser1, active compounds read low 0.757 | S. cerevisiae deletion strains, locus YPR167C, strain met16, active compounds read low 0.909
inactive: S. cerevisiae deletion strains, locus YBR021W, strain FUR4, active compounds read low 0.958 | S. cerevisiae deletion strains, locus YBR229C, strain ROT2, active compounds read low 0.927 | S. cerevisiae deletion strains, locus YCL029C, strain bik1, active compounds read low 0.939 | S. cerevisiae deletion strains, locus YDL035C, strain GPR1, active compounds read low 0.884 | S. cerevisiae deletion strains, locus YDL074C, strain BRE1, active compounds read low 0.858 | S. cerevisiae deletion strains, locus YDL101C, strain DUN1, active compounds read low 0.899 | S. cerevisiae deletion strains, locus YDL134C, strain PPH21, active compounds read low 0.903 | S. cerevisiae deletion strains, locus YDL185W, strain tfp1, active compounds read low 0.932 | S. cerevisiae deletion strains, locus YDR101C, strain arx1, active compounds read low 0.943 | S. cerevisiae deletion strains, locus YDR150W, strain NUM1, active compounds read low 0.949 | S. cerevisiae deletion strains, locus YDR162C, strain NBP2, active compounds read low 0.859 | S. cerevisiae deletion strains, locus YDR388W, active compounds read low 0.95 | S. cerevisiae deletion strains, locus YEL061C, strain CIN8, active compounds read low 0.957 | S. cerevisiae deletion strains, locus YER110C, active compounds read low 0.924 | S. cerevisiae deletion strains, locus YER155C, strain BEM2, active compounds read low 0.955 | S. cerevisiae deletion strains, locus YER167W, strain BCK2, active compounds read low 0.947 | S. cerevisiae deletion strains, locus YGL078C, strain dbp3, active compounds read low 0.947 | S. cerevisiae deletion strains, locus YGL086W, strain mad1, active compounds read low 1 | S. cerevisiae deletion strains, locus YGR078C, strain PAC10, active compounds read low 0.86 | S. cerevisiae deletion strains, locus YHR030C, strain SLT2, active compounds read low 0.97 | S. cerevisiae deletion strains, locus YHR079C, strain IRE1 (second series), active compounds read low 0.952 | S. cerevisiae deletion strains, locus YHR094C, strain hxt1, active compounds read low 0.934 | S. cerevisiae deletion strains, locus YHR129C, strain ARP1, active compounds read low 0.942 | S. cerevisiae deletion strains, locus YHR200W, strain rpn10, active compounds read low 0.942 | S. cerevisiae deletion strains, locus YIL066C, strain RNR3, active compounds read low 0.887 | S. cerevisiae deletion strains, locus YIL073C, strain SPO22, active compounds read low 0.91 | S. cerevisiae deletion strains, locus YIL125W, strain kgd1, active compounds read low 0.957 | S. cerevisiae deletion strains, locus YIR030C, strain dcg1, active compounds read low 0.942 | S. cerevisiae deletion strains, locus YJL095W, strain BCK1, active compounds read low 0.816 | S. cerevisiae deletion strains, locus YJL134W, strain LCB3, active compounds read low 0.963 | S. cerevisiae deletion strains, locus YJL168C, strain set2, active compounds read low 0.961 | S. cerevisiae deletion strains, locus YJL187C, strain SWE1 (second series), active compounds read low 0.893 | S. cerevisiae deletion strains, locus YJR043C, strain POL32, active compounds read low 0.906 | S. cerevisiae deletion strains, locus YJR075W, strain HOC1, active compounds read low 0.919 | S. cerevisiae deletion strains, locus YKL068W, active compounds read low 0.949 | S. cerevisiae deletion strains, locus YKL085W, strain MDH1 (second series), active compounds read low 0.929 | S. cerevisiae deletion strains, locus YKL085W, strain MDH1, active compounds read low 0.929 | S. cerevisiae deletion strains, locus YKL190W, strain CNB1, active compounds read low 0.955 | S. cerevisiae deletion strains, locus YLR039C, strain RIC1, active compounds read low 0.711 | S. cerevisiae deletion strains, locus YLR102C, strain apc9, active compounds read low 0.957 | S. cerevisiae deletion strains, locus YLR262C, strain YPT6, active compounds read low 0.656 | S. cerevisiae deletion strains, locus YLR268W, strain sec22, active compounds read low 0.943 | S. cerevisiae deletion strains, locus YLR330W, strain CHS5, active compounds read low 0.946 | S. cerevisiae deletion strains, locus YLR371W, strain rom2, active compounds read low 0.968 | S. cerevisiae deletion strains, locus YML016C, strain PPZ1, active compounds read low 0.96 | S. cerevisiae deletion strains, locus YML124C, strain tub3, active compounds read low 0.947 | S. cerevisiae deletion strains, locus YMR078C, strain ctf18, active compounds read low 0.929 | S. cerevisiae deletion strains, locus YMR307W, strain GAS1, active compounds read low 0.742 | S. cerevisiae deletion strains, locus YNL067W, strain RPL9B, active compounds read low 0.884 | S. cerevisiae deletion strains, locus YNL128W, strain TEP1, active compounds read low 0.936 | S. cerevisiae deletion strains, locus YNL153C, strain GIM3, active compounds read low 0.895 | S. cerevisiae deletion strains, locus YNL233W, strain BNI4, active compounds read low 0.886 | S. cerevisiae deletion strains, locus YNL250W, strain rad50, active compounds read low 0.954 | S. cerevisiae deletion strains, locus YNL271C, strain bni1, active compounds read low 0.93 | S. cerevisiae deletion strains, locus YNL322C, strain KRE1, active compounds read low 0.938 | S. cerevisiae deletion strains, locus YNR052C, strain pop2, active compounds read low 0.943 | S. cerevisiae deletion strains, locus YOL012C, strain htz1 0.987 | S. cerevisiae deletion strains, locus YOL147C, strain pex11, active compounds read low 0.933 | S. cerevisiae deletion strains, locus YOR061W, strain CKA2, active compounds read low 0.934 | S. cerevisiae deletion strains, locus YOR069W, strain VPS5, active compounds read low 0.943 | S. cerevisiae deletion strains, locus YOR136W, strain idh2, active compounds read low 0.968 | S. cerevisiae deletion strains, locus YOR144C, strain elg1, active compounds read low 0.945 | S. cerevisiae deletion strains, locus YOR316C, strain cot1, active compounds read low 0.943 | S. cerevisiae deletion strains, locus YPL055C, strain LGE1, active compounds read low 0.844 | S. cerevisiae deletion strains, locus YPL241C, strain CIN2, active compounds read low 0.955 | S. cerevisiae deletion strains, locus YPR119W, strain clb2, active compounds read low 0.949 | S. cerevisiae deletion strains, locus YPR141C, strain kar3, active compounds read low 0.955 | S. cerevisiae deletion strains, locus YPR163C, strain tif3, active compounds read low 0.927 | S. cerevisiae deletion strains, strain wtn01, active compounds read low 0.99 | S. cerevisiae strains, strain wild type, active compounds read low 0.927
